Source: PubChem BioAssay
MEKK2mut PB1 HTS – signal of MEK5 binding to mutant human MEKK2 PB1 domain; bead flow cytometry, Alexa488-MEK5 binding to MEKK2 mutant; percent response, % at 10 µM; hit rate 0.35% among 290,000; AID 1530; in the data active = percent response above about 24%, passing the limit was not always enough
GRK2 inh – human GRK2 inhibition via aptamer displacement | hit rate 0.59% among 330,000 | bead flow cytometry, FAM-aptamer displacement from GRK2 | AID 488847 | inhibition of aptamer binding, % at 10 µM;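 active = inhibition of aptamer binding above 40%, roughly 3 SD of noise, on plates passing a quality check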;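 note: median bead fluorescence of bound FAM aptamer so fluorescent compounds give negative values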
MEKK2wt PB1 HTS – raises or lowers MEK5 binding to wildtype human MEKK2 PB1 domain | hit rate 1.1% among 290,000 | binding response (% of control), % at 10 µM | bead flow cytometry, Alexa488-MEK5 binding to MEKK2 WT; actives lie on both sides | Q9Y2U5 | AID 1531; in the data active = binding response below about 67% or above about 130%
MEKK3 PB1 HTS – MEKK3-MEK5 PB1 interaction, increase or decrease | Q99759 | bead-based flow cytometry, Alexa488-MEK5 binding to MEKK3; actives lie on both sides; 0 = blocked by unlabeled MEK5, 100 = vehicle | binding response (% of control), % at 10 µM | hit rate 1.4% among 290,000 | AID 1529;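 active = binding response more than 3 SD above or below the average of its plate-row segment, actives on both sides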;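 note: Alexa488 bead fluorescence after subtracting the streptavidin-only scavenger bead signal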
Target sequence (Q99759 whole entry, looked up): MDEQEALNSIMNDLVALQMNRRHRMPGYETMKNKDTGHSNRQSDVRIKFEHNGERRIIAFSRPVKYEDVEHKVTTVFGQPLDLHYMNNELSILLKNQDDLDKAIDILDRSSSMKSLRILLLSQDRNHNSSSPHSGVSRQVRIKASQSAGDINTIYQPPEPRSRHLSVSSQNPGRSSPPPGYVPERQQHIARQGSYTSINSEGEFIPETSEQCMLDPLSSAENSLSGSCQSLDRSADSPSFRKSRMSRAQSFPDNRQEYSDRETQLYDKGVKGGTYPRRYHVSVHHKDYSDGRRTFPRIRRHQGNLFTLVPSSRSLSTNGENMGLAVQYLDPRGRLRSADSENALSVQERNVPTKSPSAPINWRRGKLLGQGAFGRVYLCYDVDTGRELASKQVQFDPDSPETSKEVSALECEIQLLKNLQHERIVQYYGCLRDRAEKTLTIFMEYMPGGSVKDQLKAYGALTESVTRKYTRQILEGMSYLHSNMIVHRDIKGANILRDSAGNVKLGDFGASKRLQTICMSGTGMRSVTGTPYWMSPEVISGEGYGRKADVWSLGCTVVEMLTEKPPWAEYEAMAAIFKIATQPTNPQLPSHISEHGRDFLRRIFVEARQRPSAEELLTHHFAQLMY
MEKK2wt confirm – raises or lowers MEK5 binding to wildtype human MEKK2, retest; shares compounds with MEKK3 PB1 HTS; bead flow cytometry, Alexa488-MEK5 binding to MEKK2 WT; actives lie on both sides; binding response (% of control), % at 10 µM; hit rate 2.4% among 5,900; AID 1892; in the data active = binding response below about 16% or above about 210%; inactive = in between
MEKK2mut-MEK5 – signal of MEK5 binding to mutant human MEKK2, retest | percent response, % at 10 µM | bead flow cytometry, Alexa488-MEK5 binding to MEKK2 mutant | shares compounds with MEKK3 PB1 HTS | AID 1893 | hit rate 2% among 5,900; in the data active = percent response mostly above about 71%, no sharp cut-off; inactive = mostly below about 38%;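 note: higher means compound restores mutant binding toward wildtype level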
MEKK3 confirm – MEKK3-MEK5 PB1 inhibition, single concentration confirmation. binding response (% of control), % at 10 µM. bead flow cytometry, Alexa488-MEK5 binding to MEKK3; active compounds read low. shares compounds with MEKK3 PB1 HTS. hit rate 1.8% among 5,900;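 active = binding response below 72% of control, or above a set upper limit, though filed actives all read lower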;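 note: lower values mean stronger disruption of MEK5 binding to MEKK3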
Of the large screens only hits and unclear results are named; the others gave an inactive call (follow-up assays come after a bar, where shown); [ ] = another dose, or the depositor's remark. Shown are actives, neighbours in structure and some others; about 2.5% of the full set was active somewhere.

COc1ccc2c3c([nH]c2c1)C(C)N(CCC(=O)NN)CC3 (stereo not drawn)	MEKK2wt PB1 HTS 140 | MEKK2wt confirm inactive | MEKK2mut-MEK5 inactive | MEKK3 confirm inactive
COc1cccc(CC2(CO)CCCN(Cc3cc4ccccc4[nH]3)C2)c1 (stereo not drawn)	MEKK2wt PB1 HTS 148.0 | MEKK2wt confirm inactive | MEKK2mut-MEK5 inactive | MEKK3 confirm inactive
CC(C)(C)C(=O)Cn1nc(Cl)nc1Cl	MEKK3 PB1 HTS 132 | MEKK2wt confirm inactive | MEKK2mut-MEK5 inactive | MEKK3 confirm inactive
COc1ccccc1NC(=O)CSc1nnc(C2CCCCC2)n1C	none
Cc1ccc(C2(CCNCc3ccc(N(C)C)cc3)CCOC(C(C)C)C2)cc1 (stereo not drawn)	MEKK2wt PB1 HTS 149 | MEKK2wt confirm inactive | MEKK2mut-MEK5 inactive | MEKK3 confirm inactive
COc1cc(CNCCN2CCOCC2)ccc1OCc1ccc(Cl)cc1	none
N=c1c(C(=O)NC2CCCCC2)cc2c(=O)n3ccccc3nc2n1Cc1cccnc1	none
O=C(Nc1cccc(-c2cccc(Cl)c2)c1)C1CCN(Cc2ccc(CO)o2)CC1	MEKK2wt PB1 HTS 153 | MEKK2wt confirm inactive | MEKK2mut-MEK5 inactive | MEKK3 confirm inactive
O=C(O[C@@H](C(=O)O)[C@@H](OC(=O)c1ccccc1)C(=O)O)c1ccccc1	none (no result: MEKK2mut PB1 HTS, MEKK2wt PB1 HTS, MEKK3 PB1 HTS)
Cn1nc(-c2ccc(Cl)cc2)cc1NC(=O)CC(C)(C)CC(=O)O	MEKK3 PB1 HTS 129 | MEKK2wt confirm inactive | MEKK2mut-MEK5 inactive | MEKK3 confirm inactive
COc1cccc(COC(=O)CSCC(=O)Nc2cccc(C)c2)c1OC	none (no result: MEKK2mut PB1 HTS, MEKK2wt PB1 HTS, MEKK3 PB1 HTS)
COc1cccc2cc(C(=O)N(Cc3ccccc3)CC3CCCO3)c(=O)oc12 (stereo not drawn)	MEKK3 PB1 HTS 124 | MEKK2wt confirm inactive | MEKK2mut-MEK5 inactive | MEKK3 confirm inactive
O=C(N1CCCCC1)N1CCC(c2nc3ccccc3[nH]2)CC1	MEKK2wt PB1 HTS 2.0[inhibitor], MEKK3 PB1 HTS 1.0[inhibitor] | MEKK2wt confirm inactive | MEKK2mut-MEK5 inactive | MEKK3 confirm inactive
CN(C)CCCN(C(=O)c1ccco1)c1nc2cc3c(cc2s1)OCO3	none
CCOc1ccc(S(=O)(=O)NC2CCCCCC2)cc1	none
Cn1c(=O)c(C(=O)NNC(=O)c2ccccc2F)c(O)c2ccccc21	none
COc1ccccc1CN1CCC(CNS(=O)(=O)c2cc(-c3cc(C)no3)ccc2C)CC1	none
CSc1ccccc1NC(=O)c1ccc(Br)o1	none
COCCN(C(=O)Nc1ccc(OC)cc1OC)C1CCN(C(C)C)CC1	MEKK3 PB1 HTS 81[inhibitor] | MEKK2wt confirm inactive | MEKK2mut-MEK5 inactive | MEKK3 confirm inactive
CN1CCN(c2ccccc2NC(=O)c2ccc(-c3ccc(Br)cc3)o2)CC1	none
O=C(CSc1nccn1-c1ccccc1)NO	MEKK2mut PB1 HTS 51, MEKK3 PB1 HTS 33[inhibitor] | MEKK2wt confirm inactive | MEKK2mut-MEK5 inactive | MEKK3 confirm inactive
CN1CCN(c2ccccc2NC(=O)c2ccc(-c3ccc(Cl)c(Cl)c3)o2)CC1	MEKK2wt PB1 HTS 139 | MEKK2wt confirm inactive | MEKK2mut-MEK5 inactive | MEKK3 confirm inactive
Cc1cc(C)cc(NC(=O)c2ccc(S(=O)(=O)C(F)F)cc2)c1	MEKK3 PB1 HTS 144 | MEKK2wt confirm inactive | MEKK2mut-MEK5 inactive | MEKK3 confirm inactive
CSc1ccccc1NC(=O)CN1CC(C)OC(C)C1 (stereo not drawn)	MEKK3 PB1 HTS 133 | MEKK2wt confirm inactive | MEKK2mut-MEK5 inactive | MEKK3 confirm inactive
COc1ccccc1C#Cc1ccc2c(=O)c3ccccc3n(C)c2c1	MEKK2wt PB1 HTS 66[inhibitor] | MEKK2wt confirm inactive | MEKK2mut-MEK5 inactive | MEKK3 confirm inactive
Cc1c(C(=O)NCc2ccc3c(c2)cc(C)n3C)cccc1[N+](=O)[O-]	MEKK3 PB1 HTS 73[inhibitor] | MEKK2wt confirm inactive | MEKK2mut-MEK5 inactive | MEKK3 confirm inactive
COC(=O)CNC(=O)CCCCC(=O)NCC(=O)OC	none
Cc1ccc(C23CC4CC(CC(CN)(C4)C2)C3)cc1	none (no result: GRK2 inh)
Cc1ccccc1S(=O)(=O)Cc1ccc(C(=O)O)o1	MEKK3 PB1 HTS 80[inhibitor] | MEKK2wt confirm inactive | MEKK2mut-MEK5 inactive | MEKK3 confirm inactive
Cc1cccc(OCCNC(=O)CCc2ccccc2)c1	none (no result: MEKK2mut PB1 HTS, MEKK2wt PB1 HTS, MEKK3 PB1 HTS)
CNCCCCOc1ccccc1Cc1ccccc1	none
CCc1cccc(CC)c1NC(=O)COC(=O)c1ccc(F)c(S(=O)(=O)N(CC)CC)c1	MEKK3 PB1 HTS 135 | MEKK2wt confirm inactive | MEKK2mut-MEK5 inactive | MEKK3 confirm inactive
CCCCCNCC(=O)Nc1cccc(C(=O)Nc2cccc(C(F)(F)F)c2)c1	MEKK2wt PB1 HTS 174 | MEKK2wt confirm inactive | MEKK2mut-MEK5 inactive | MEKK3 confirm inactive
CC(=O)Nc1ccc(NC(=O)CSc2nnc(C)n2-c2ccccc2)cc1	none
Cc1sc2ncn(CC(=O)NCc3ccccn3)c(=O)c2c1S(=O)(=O)N1CCOCC1	none
CC(=O)Nc1ccc(-c2nc3c(C)cccc3[nH]2)cc1	MEKK2wt PB1 HTS 3.0[inhibitor], MEKK3 PB1 HTS 3.0[inhibitor] | MEKK2wt confirm inactive | MEKK2mut-MEK5 inactive | MEKK3 confirm inactive
Cc1ccc(C(=O)N2C(=S)C(c3ccc(F)cc3)=NC23CCN(C)CC3)cc1	MEKK2wt PB1 HTS 151.0 | MEKK2wt confirm inactive | MEKK2mut-MEK5 inactive | MEKK3 confirm inactive
CC1(C)Cc2[nH]c3ccccc3c2C(C)(C)N1	none
Cn1c(=O)c2c(ncn2CC(=O)OCC(=O)Nc2ccc(Cl)cc2Cl)n(C)c1=O	none
O=S1(=O)CC(O)C(NCc2cccnc2)C1 (stereo not drawn)	MEKK3 PB1 HTS 82[inhibitor] | MEKK2wt confirm inactive | MEKK2mut-MEK5 inactive | MEKK3 confirm inactive
CCOC(=O)C1=C(C)N=C2SCCC(=O)N2[C@@H]1c1cccs1	none
CCOC(=O)CNC(=O)CSc1nnc(Cn2cnc3ccccc32)n1C	MEKK3 PB1 HTS 126 | MEKK2wt confirm inactive | MEKK2mut-MEK5 inactive | MEKK3 confirm inactive
CC(C)CNC1CS(=O)(=O)CC1O (stereo not drawn)	none
CCCCSc1nnc2[nH]c(=O)cc(N)n12	none
